Data from paper PMC8136818, “Evolving origin-of-transfer sequences on staphylococcal conjugative and mobilizable plasmids—who’s mimicking whom?”.

T1: SmpOUNa (plasmid pC02)
T1 chain: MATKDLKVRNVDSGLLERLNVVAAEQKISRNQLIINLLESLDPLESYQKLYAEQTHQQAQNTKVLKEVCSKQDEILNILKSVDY

T2: SmpO408 (Staphylococcus aureus M0408)
T2 chain: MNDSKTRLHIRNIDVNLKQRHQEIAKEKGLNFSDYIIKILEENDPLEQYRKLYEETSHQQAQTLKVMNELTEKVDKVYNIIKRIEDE

B1: OTUNa For/Rev_12 (dsDNA)
DNA 1: AAGATAAATGTTTAAAACCCTTGAAATATC
DNA 2: GATATTTCAAGGGTTTTAAACATTTATCTT
B2: OTUNa For/Rev_17 (dsDNA)
DNA 1: TTATAAAATGGGTACATATTTCCCTTATGC
DNA 2: GCATAAGGGAAATATGTACCCATTTTATAA
B3: OTUNa For/Rev_7 (dsDNA)
DNA 1: CAATATATTGTGTCACAAAAGTGTGACAAT
DNA 2: ATTGTCACACTTTTGTGACACAATATATTG
B4: OT408.5 (dsDNA)
DNA 1: CGGTTTTATAGGCGCCTAATAAAAACCTCT
DNA 2: AGAGGTTTTTATTAGGCGCCTATAAAACCG
B5: OT408 For/Rev_8 (dsDNA)
DNA 1: AATATATAGGGGTACATTTTGGGTACAAAA
DNA 2: TTTTGTACCCAAAATGTACCCCTATATATT
B6: OT408 For/Rev_14 (dsDNA)
DNA 1: GTATCCCTTGAAATGTCTGGCTTCGCCAGA
DNA 2: TCTGGCGAAGCCAGACATTTCAAGGGATAC
B7: OTUNa For/Rev_16 (dsDNA)
DNA 1: AGATTACCCATTATAAAATGGGTACATATT
DNA 2: AATATGTACCCATTTTATAATGGGTAATCT
B8: OTUNA.4 (dsDNA)
DNA 1: TTAATTTTTGTGACCCCCATAAGATAAATG
DNA 2: CATTTATCTTATGGGGGTCACAAAAATTAA
B9: OT408 For/Rev_7 (dsDNA)
DNA 1: GTACAGACACAATATATAGGGGTACATTTT
DNA 2: AAAATGTACCCCTATATATTGTGTCTGTAC
B10: OTUNa For/Rev_8 (dsDNA)
DNA 1: TGTCACAAAAGTGTGACAATTTAATTTTTG
DNA 2: CAAAAATTAAATTGTCACACTTTTGTGACA
B11: OTUNa For/Rev_18 (dsDNA)
DNA 1: GGGTACATATTTCCCTTATGCTCTTACAAA
DNA 2: TTTGTAAGAGCATAAGGGAAATATGTACCC
B12: OT408 For/Rev_15 (dsDNA)
DNA 1: AAATGTCTGGCTTCGCCAGACCCACCTTTT
DNA 2: AAAAGGTGGGTCTGGCGAAGCCAGACATTT
B13: OTUNa For/Rev_9 (dsDNA)
DNA 1: GTGTGACAATTTAATTTTTGTGACCCCCAT
DNA 2: ATGGGGGTCACAAAAATTAAATTGTCACAC
B14: OT408 For/Rev_12 (dsDNA)
DNA 1: GGCGCCTAATAAAAACCTCTGTATCCCTTG
DNA 2: CAAGGGATACAGAGGTTTTTATTAGGCGCC
B15: OT408 For/Rev_13 (dsDNA)
DNA 1: AAAAACCTCTGTATCCCTTGAAATGTCTGG
DNA 2: CCAGACATTTCAAGGGATACAGAGGTTTTT
B16: OT408 For/Rev_10 (dsDNA)
DNA 1: GGGTACAAAACGGTTTTATAGGCGCCTAAT
DNA 2: ATTAGGCGCCTATAAAACCGTTTTGTACCC
B17: OT408 For/Rev_17 (dsDNA)
DNA 1: CCCACCTTTTTAATAGGTGGCAAATTTCCC
DNA 2: GGGAAATTTGCCACCTATTAAAAAGGTGGG
B18: ossA408 (dsDNA)
DNA 1: TTATAGGCGCCTAATA
DNA 2: TATTAGGCGCCTATAA
B19: OTUNa For/Rev_11 (dsDNA)
DNA 1: TGACCCCCATAAGATAAATGTTTAAAACCC
DNA 2: GGGTTTTAAACATTTATCTTATGGGGGTCA
B20: OT408 For/Rev_9 (dsDNA)
DNA 1: GGTACATTTTGGGTACAAAACGGTTTTATA
DNA 2: TATAAAACCGTTTTGTACCCAAAATGTACC

Target: T1, SmpOUNa
Assay: SPR (ReDCaT); 300 mM NaCl; 10 mM HEPES, 3 mM EDTA, 0.05% Tween 20, NaCl 150 mM (SmpO49 screens), 300 mM (SmpO45, SmpO408, SmpOUNa screens) or 250 mM (Table S4); pH and temperature not stated; protein 1 uM; high values mean tight binding
Settings: protein: recombinant; tags: His6-TEV, cleaved; chain copies: 4
Procedure, shortened: (§1)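 The running buffer was 10 mM HEPES, 300 mM NaCl, 3 mM EDTA, 0.05% Tween 20, and protein at 1 μM was injected at 30 μl/min for 60 s contact and 60 s dissociation. The protein had been expressed in E. coli BL21(DE3)pLysS, cleaved of its tag, and purified by nickel-affinity and size-exclusion chromatography. OriT oligonucleotides were captured at 1 μM on Fc2 of a Biacore T200 SA chip by reusable DNA capture, and a linker was captured on Fc1. Values are DNA binding expressed as %Rmax.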

Binder | binding signal [%Rmax]
B1 | 1.56 ± 0.168
B2 | 9.96 ± 0.667
B3 | 3.471 ± 0.00557
B7 | 12.5 ± 0.926
B8 | 58.4 ± 1.36
B10 | 17 ± 0.439
B11 | 26.2 ± 1.85
B13 | 53.342 ± 0.0463
B19 | 18.2 ± 1.39

Target: T2, SmpO408
Assay: as above
Settings: protein: recombinant; tags: His6-TEV, cleaved; chain copies: 4
Procedure, shortened: as §1

Binder | binding signal [%Rmax]
B4 | 109
B5 | 5.29
B6 | 8.57
B9 | 7.42
B12 | 14.3
B14 | 25.9
B15 | 4.19
B16 | 71.2
B17 | 64.6
B18 | 63.9 ± 1.02
B20 | 4.6

Target: T2, SmpO408
Assay: SPR (ReDCaT); 250 mM NaCl; 10 mM HEPES, 3 mM EDTA, 0.05% Tween 20, NaCl 150 mM (SmpO49 screens), 300 mM (SmpO45, SmpO408, SmpOUNa screens) or 250 mM (Table S4); pH and temperature not stated; protein 1 uM; high values mean tight binding
Settings: protein: recombinant; tags: His6-TEV, cleaved; chain copies: 4

Binder | binding signal [%Rmax]
B18 | 52.8
